Assay [1] can be described thus: antimalarial activity against Dd2 strain (AID 2302;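 active = growth inhibition above 50% at the single 2 µM test dose, taken to imply half-maximal potency below 2 µM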;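 note: 0% = DMSO untreated growth and 100% = chloroquine plus artemisinin killed control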). The conditions noted are these: P. falciparum Dd2 in RBCs, LDH growth readout, 72 h; at 2 µM; active compounds read high.
The nature of assay [2]: HepG2 cytotoxicity, primary screen, cytotoxicity control for P. falciparum antimalarial project, cell-based, ATP luminescence (AID 2303;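 active = inhibition above 50%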;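 note: 0% = DMSO wells and 100% = digitonin-killed cells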). The conditions noted are these: HepG2 viability, 24-48 h, at 10 µM, active compounds read high.
In assay [3] the target is L-lactate dehydrogenase (Plasmodium falciparum (isolate CDC / Honduras)) (UniProt Q27743). Nature of the assay: PfLDH activity inhibition – cell lysate, 3D7 strain, counter-screen for P. falciparum growth inhibition project (AID 2304).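 Note: 0% = vehicle and 100% = reference inhibitor.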 To be noted: P. falciparum 3D7 crude extract, LDH APAD/NBT absorbance; at 2 µM; active compounds read high. In general terms: A counterscreen serves to expose hits that act by an unwanted route or on another target.

Assay [4] is described as follows: inhibition of 3D7 malaria parasite growth – strain 3D7 (AID 2306).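 Note: 0% = DMSO wells and 100% = chloroquine plus artemisinin control wells.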 The conditions noted are these: P. falciparum 3D7 erythrocytic growth, LDH absorbance, 72 h; at 2 µM; active compounds read high.
In assay [5] the target is Calcium-dependent protein kinase 1 (Plasmodium falciparum (isolate 3D7)) (UniProt P62344). Nature of the assay: PfCDPK1 kinase inhibitors, biochemical, TCAMS library (AID 1159585; cut-off not given, nearly all actives have IC50 up to about 0.98 µM;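 note: inhibitors leave more ATP so luminescence rises with inhibition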). The conditions noted are these: recombinant PfCDPK1, Kinase-Glo ATP depletion luminescence. For orientation: In Kinase-Glo more light means more ATP remaining.
Assay [6] deals with Plasmodium falciparum protein kinase 6 (PK6, PF3D7_1337100) (UniProt Q8IDW1). Nature of the assay: PfPK6 kinase inhibitors, biochemical, TCAMS library (AID 1159586). The conditions noted are these: recombinant PfPK6, Kinase-Glo ATP depletion luminescence.
Assay [7] concerns the target Protein kinase 7 (PK7), Plasmodium falciparum 3D7 (PF3D7_0213400) (UniProt Q7YTF7). Nature of the assay: inhibition of Plasmodium PK7 catalytic activity – biochemical, TCAMS antimalarial set, Kinase-Glo luminescence (AID 1159587). The conditions noted are these: recombinant PfPK7, Kinase-Glo ATP depletion luminescence.
Assay [8] deals with Calcium-dependent protein kinase 4 (Plasmodium falciparum (isolate 3D7)) (UniProt Q8IBS5). Nature of the assay: PfCDPK4 kinase inhibitors, biochemical, TCAMS library (AID 1159588; cut-off not given, nearly all actives have IC50 up to about 0.91 µM). The conditions noted are these: recombinant PfCDPK4, Kinase-Glo ATP depletion luminescence.

Where “and” joins values, the source holds several entries; their conditions need not be identical. Equal values may be shown once. Values without a mark were called inactive. For some assays here: Entries with a potency or affinity are not part of this list. Calls of active or inactive are those of the source. Unless noted, the rule behind the calls is not given here.

One may read the inhibition as the change of the read-out against control, counted positive when it falls.

Chain of Calcium-dependent protein kinase 1 (Plasmodium falciparum (isolate 3D7)) (P62344 whole entry, looked up): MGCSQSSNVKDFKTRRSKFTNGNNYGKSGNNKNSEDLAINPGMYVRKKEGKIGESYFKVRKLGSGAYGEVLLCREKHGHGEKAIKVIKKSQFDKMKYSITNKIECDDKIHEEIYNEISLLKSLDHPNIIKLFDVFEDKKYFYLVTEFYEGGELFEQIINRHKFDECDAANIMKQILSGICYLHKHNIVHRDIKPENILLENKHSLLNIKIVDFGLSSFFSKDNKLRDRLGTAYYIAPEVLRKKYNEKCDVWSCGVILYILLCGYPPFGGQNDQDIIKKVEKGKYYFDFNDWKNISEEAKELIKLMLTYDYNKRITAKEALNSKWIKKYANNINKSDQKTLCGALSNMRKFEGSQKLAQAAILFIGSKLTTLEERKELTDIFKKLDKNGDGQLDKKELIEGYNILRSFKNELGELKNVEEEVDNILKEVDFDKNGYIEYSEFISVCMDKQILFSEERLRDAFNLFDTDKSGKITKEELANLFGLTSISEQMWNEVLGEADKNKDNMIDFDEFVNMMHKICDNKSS
Chain of Plasmodium falciparum protein kinase 6 (PK6, PF3D7_1337100) (Q8IDW1 1-305): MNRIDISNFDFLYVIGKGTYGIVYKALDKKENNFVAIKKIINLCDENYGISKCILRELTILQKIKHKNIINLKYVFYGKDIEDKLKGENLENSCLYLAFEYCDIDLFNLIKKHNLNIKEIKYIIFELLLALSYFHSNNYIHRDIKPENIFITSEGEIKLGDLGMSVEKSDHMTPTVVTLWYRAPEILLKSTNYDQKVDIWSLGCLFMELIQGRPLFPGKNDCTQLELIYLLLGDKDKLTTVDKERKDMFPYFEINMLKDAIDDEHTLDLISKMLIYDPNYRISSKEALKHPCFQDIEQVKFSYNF
Chain of L-lactate dehydrogenase (Plasmodium falciparum (isolate CDC / Honduras)) (Q27743 whole entry, looked up): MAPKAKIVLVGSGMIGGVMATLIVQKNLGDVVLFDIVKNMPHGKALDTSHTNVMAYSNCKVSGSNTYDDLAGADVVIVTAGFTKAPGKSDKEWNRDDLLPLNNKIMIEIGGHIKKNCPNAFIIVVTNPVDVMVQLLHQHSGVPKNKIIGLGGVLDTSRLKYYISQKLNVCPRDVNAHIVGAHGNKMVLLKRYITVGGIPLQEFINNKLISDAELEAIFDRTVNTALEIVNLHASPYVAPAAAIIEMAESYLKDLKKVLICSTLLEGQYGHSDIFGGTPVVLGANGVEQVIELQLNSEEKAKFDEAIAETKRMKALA
Chain of Protein kinase 7 (PK7), Plasmodium falciparum 3D7 (PF3D7_0213400) (Q7YTF7 1-343): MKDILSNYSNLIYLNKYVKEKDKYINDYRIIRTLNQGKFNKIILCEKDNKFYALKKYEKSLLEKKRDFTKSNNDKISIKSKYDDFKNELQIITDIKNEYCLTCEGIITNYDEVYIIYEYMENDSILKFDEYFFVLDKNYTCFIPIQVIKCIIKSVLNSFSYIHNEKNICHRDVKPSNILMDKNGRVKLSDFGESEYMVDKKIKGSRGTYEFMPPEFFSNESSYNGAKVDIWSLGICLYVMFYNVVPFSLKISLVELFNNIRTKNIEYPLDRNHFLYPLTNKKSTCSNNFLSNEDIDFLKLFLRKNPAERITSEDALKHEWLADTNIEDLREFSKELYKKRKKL
Chain of Calcium-dependent protein kinase 4 (Plasmodium falciparum (isolate 3D7)) (Q8IBS5 whole entry, looked up): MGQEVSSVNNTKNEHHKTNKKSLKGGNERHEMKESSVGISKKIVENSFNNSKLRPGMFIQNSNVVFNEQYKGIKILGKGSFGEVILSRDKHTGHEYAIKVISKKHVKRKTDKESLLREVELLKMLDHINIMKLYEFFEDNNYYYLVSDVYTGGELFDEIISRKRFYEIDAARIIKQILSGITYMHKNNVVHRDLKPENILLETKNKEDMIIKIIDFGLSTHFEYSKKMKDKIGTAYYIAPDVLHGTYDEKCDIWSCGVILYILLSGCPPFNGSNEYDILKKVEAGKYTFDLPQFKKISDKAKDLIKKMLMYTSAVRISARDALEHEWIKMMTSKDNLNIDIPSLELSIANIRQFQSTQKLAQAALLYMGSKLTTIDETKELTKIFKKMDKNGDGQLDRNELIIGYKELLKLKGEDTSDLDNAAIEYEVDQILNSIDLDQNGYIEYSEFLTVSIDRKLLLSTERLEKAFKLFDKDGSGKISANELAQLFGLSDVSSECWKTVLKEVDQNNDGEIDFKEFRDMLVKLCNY

Regarding `Cc1cc(-c2ncc[nH]2)ccc1-c1ccc(C(=O)N2CCc3cc4c(cc32)C2(CCN(C)CC2)CO4)cc1`, the growth inhibition is 98% (active) in assay [1] and 101% (active) in assay [4]. The inhibition in assay [2] was 32%; in assay [3], 0%. The outcome in assay [5], in assay [6], in assay [7] and in assay [8] was inactive.

Turning to `CC(C)C[C@H](Nc1ccc(C#N)c2ccccc12)C(=O)N[C@@H]1CCCc2ccccc21`, the figures for the growth inhibition in assay [1] and in assay [4] were 100% (active) and 99% (active), respectively. Also, the inhibition in assay [2] is 38%; in assay [3], 10%. Moreover, the outcome in assay [5], in assay [6], in assay [7] and in assay [8] was inactive.

As to `CNC(=O)c1ccc2[nH]cc(C3CCN(CC4CCN(C(=O)/C=C/c5ccc(Cl)c(Cl)c5)CC4)CC3)c2c1`, the growth inhibition in assay [1] is 88% (active); in assay [4] it was 100% (active). Also, the inhibition in assay [2] is 3%; in assay [3] it was 1%. Moreover, the result in assay [5], in assay [6], in assay [7] and in assay [8] was inactive.

In the case of `O=C(/C=C/c1cccc(F)c1)NC1CCC(CN2CCC(c3c[nH]c4ccccc34)CC2)CC1` (configuration not stated), the growth inhibition was 31% and 28% in assay [1]; 98% (active) and 99% (active) in assay [4]. Moreover, the inhibition in assay [2] is 39% and 35%; in assay [3] it was -1% and 0%. Further, the result in assay [5], in assay [6], in assay [7] and in assay [8] was inactive.

Consider `COc1cccc(CCNC(C)Cc2ccc(OCCCCOc3ccccc3)cc2)c1` (configuration not stated), for which the growth inhibition in assay [1] is 90% (active); in assay [4] it was 97% (active). Also, the inhibition in assay [2] is 100% (active); in assay [3] it was 5%. Also, the result in assay [5], in assay [6], in assay [7] and in assay [8] was inactive.

As for `O=C(/C=C/c1ccc(Cl)c(Cl)c1)N1CCC(CN2CCC(c3c(-c4ccc(F)cc4)[nH]c4ccccc34)CC2)CC1`, the growth inhibition was 98% (active) in assay [1] and 101% (active) in assay [4]. The inhibition is 19% in assay [2] and -3% in assay [3]. The outcome in assay [5], in assay [6], in assay [7] and in assay [8] was inactive.

Regarding `Cc1cc(N(C)C2CCN(C)CC2)nc(Nc2ccc(Cl)cc2)n1`, the growth inhibition in assay [1] is 90% (active); in assay [4] it was 98% (active). The inhibition in assay [2] is 15%; in assay [3], -6%. The result in assay [5], in assay [6], in assay [7] and in assay [8] was inactive.

For `Cc1cc(N)nc2cc(CNCCc3ccccc3Br)ccc12`, the figures for the growth inhibition in assay [1] and in assay [4] were 93% (active) and 101% (active), respectively. In addition, the inhibition in assay [2] is 47%; in assay [3], 0%. The result in assay [5], in assay [6], in assay [7] and in assay [8] was inactive.

Take `CC(=O)C1(c2ccccc2)CCN(CCC2(c3ccc(Cl)c(Cl)c3)CN(C(=O)C3CCCCC3)CCO2)CC1` (configuration not stated): the growth inhibition in assay [1] is 99% (active); in assay [4], 100% (active). Further, the inhibition in assay [2] is 3%; in assay [3], -2%. For the same compound, the outcome in assay [5], in assay [6], in assay [7] and in assay [8] was inactive.

On to `O=C(NC1CCN(CC2(c3ccc(Cl)cc3)CCC2)CC1)c1cscn1`, for which the growth inhibition in assay [1] is 95% (active); in assay [4], 98% (active). Also, the inhibition is -2% in assay [2] and -1% in assay [3]. Moreover, the outcome in assay [5], in assay [6], in assay [7] and in assay [8] was inactive.

For the compound `Cc1[nH]c2ccccc2c1C1=CCN(CCCCC23CCCc4cccc(c42)NC3=O)CC1` (configuration not stated), the growth inhibition in assay [1] was 91% (active); in assay [4], 95% (active). For the same compound, the figures for the inhibition in assay [2] and in assay [3] were 9% and -4%, respectively. Besides, the outcome in assay [5], in assay [6], in assay [7] and in assay [8] was inactive.

As to `O=C(NC1CCC(CN2CCC(c3c[nH]c4ccccc34)CC2)CC1)c1cc(-c2ccc(F)cc2F)ccc1O` (configuration not stated), the growth inhibition in assay [1] and in assay [4] was 101% (active) throughout. Also, the inhibition in assay [2] was 30%; in assay [3], 0%. Also, the result in assay [5], in assay [6], in assay [7] and in assay [8] was inactive.

As to `Cc1ccc(C)c(C=CC(=O)NC2CCC(CN3CCC(c4c[nH]c5ccccc45)CC3)CC2)c1` (configuration not stated), the growth inhibition is 55% (active) and 80% (active) in assay [1]; 101% (active) and 102% (active) in assay [4]. Besides, the inhibition in assay [2] was 38% and 46%; in assay [3] it was 3% and 5%. Moreover, the result in assay [5], in assay [6], in assay [7] and in assay [8] was inactive.

For `CCN1CCC(N2CCC(n3c(C)nc4cc(C(F)(F)F)ccc43)CC2)CC1`, the growth inhibition was 16% in assay [1] and 93% (active) in assay [4]. Moreover, the inhibition in assay [2] is 6%; in assay [3], 1%. For the same compound, the outcome in assay [5], in assay [6], in assay [7] and in assay [8] was inactive.

Turning to `CC(C)CNCc1ccc(-c2ccc(CN(C(=O)NC3CCCCC3)C3CCN(Cc4ccccc4)CC3)cc2)cc1`, the growth inhibition in assay [1] is 88% (active); in assay [4], 101% (active). Besides, the values for the inhibition in assay [2] and in assay [3] were 39% and -1%, respectively. In addition, the result in assay [5], in assay [6], in assay [7] and in assay [8] was inactive.

For the compound `O=C(NC1CCC(CN2CCC(c3c[nH]c4ccccc34)CC2)CC1)c1cc(-c2ccccc2)c(C(F)(F)F)s1` (configuration not stated), the growth inhibition in assay [1] was 101% (active); in assay [4], 100% (active). Moreover, the inhibition in assay [2] was 55% (active); in assay [3], 2%. Further, the result in assay [5], in assay [6], in assay [7] and in assay [8] was inactive.

Turning to `CCCCCOc1ccc(CC(C)NCC(O)c2cccc(Cl)c2)cc1` (configuration not stated), the growth inhibition is 99% (active) in assay [1] and 101% (active) in assay [4]. The inhibition in assay [2] was 0%; in assay [3], 2%. The result in assay [5], in assay [6], in assay [7] and in assay [8] was inactive.

For the compound `CC(C)n1ncc2c(C(=O)Nc3ccc(C#N)c(Cl)c3)cc(C3CC3)nc21`, the growth inhibition was 15% in assay [1] and 93% (active) in assay [4]. Further, the inhibition is 20% in assay [2] and 2% in assay [3]. The result in assay [5], in assay [6], in assay [7] and in assay [8] was inactive.

`CC[C@H]1CN2CC[C@H]1C[C@@H]2[C@@H](OC(=O)c1ccc(Cl)cc1)c1ccnc2ccc(OC)cc12`: the growth inhibition is -3% in assay [1] and 89% (active) in assay [4]. In addition, the inhibition in assay [2] is -18%; in assay [3], -1%. The outcome in assay [5], in assay [6], in assay [7] and in assay [8] was inactive.

Source of the values: PubChem BioAssay.
